Screening data deposited in PubChem BioAssay by National Center for Advancing Translational Sciences (NCATS).
Shown are actives, neighbours in structure and some others; about 5.2% of the full set was active somewhere.
TrxR1 substrate: is turned over as a substrate by rat TrxR1; actives 0.01% (n = 390,000); AID 588456; purified TrxR1 substrate turnover, NADPH consumption readout; Potency, µM (doses to about 114 µM), inactives show at the highest dose activity change, negative = substrate turnover; further: potency means the concentration at half of the fitted maximal effect; on the % scale 0 is the no-effect control and ±100 the full control effect; nearly all actives have a fitted effect of over 50% in size
Target sequence (O89049 whole entry, looked up): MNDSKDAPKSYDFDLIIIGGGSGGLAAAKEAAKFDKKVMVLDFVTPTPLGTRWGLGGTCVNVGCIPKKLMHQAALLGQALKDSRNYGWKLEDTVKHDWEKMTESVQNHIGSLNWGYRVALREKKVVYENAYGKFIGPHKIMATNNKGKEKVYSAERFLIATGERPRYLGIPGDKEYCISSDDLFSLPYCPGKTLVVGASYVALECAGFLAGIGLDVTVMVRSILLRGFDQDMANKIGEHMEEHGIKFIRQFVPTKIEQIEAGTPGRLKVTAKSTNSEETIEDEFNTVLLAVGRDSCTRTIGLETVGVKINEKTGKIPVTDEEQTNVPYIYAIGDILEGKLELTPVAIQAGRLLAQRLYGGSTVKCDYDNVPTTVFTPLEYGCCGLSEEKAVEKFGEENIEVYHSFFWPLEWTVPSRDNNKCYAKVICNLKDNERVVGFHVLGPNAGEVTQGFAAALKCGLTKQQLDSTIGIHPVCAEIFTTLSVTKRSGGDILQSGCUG
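Rat TrxR1, dispensed at 90 nM, was prereduced with 400 uM NADPH (final) for 5 min at ~22 deg C, then incubated with compound 15 min before 400 uM selenite. A first-read NADPH fluorescence drop versus no-compound background flagged substrates.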
PLK1 PBD block: inhibitors of human PLK1 polo-box domain binding | Plk1 PBD binding of FITC phosphopeptide, fluorescence polarization | actives 2.8% (n = 360,000) | Potency, µM, without a hit: max response, negative = inhibition, hits mostly inhibitors | AID 720504 | P53350; further: potency means the concentration at half of the fitted maximal effect; series mostly up to about 57 µM; on the % scale 0 is the no-effect control and ±100 the full control effect; nearly all actives have a fitted effect of over 65% in size
rTrxR1 inhibitor: rat TrxR1 inhibition; recombinant rTrxR1, NADPH fluorescence consumption, selenite substrate; Potency, µM (top dose mostly 114 µM), without a hit: at the top dose activity change, negative = inhibition, usual class: inhibitors; actives 1% (n = 390,000); further: potency means the concentration at half of the fitted maximal effect; on the % scale 0 is the no-effect control and ±100 the full control effect; nearly all actives have a fitted effect of over 65% in size
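Rat TrxR1 (90 nM in the dispensed reagent) was pre-reduced with 400 uM NADPH for 5 min at room temperature, then incubated with compound for 15 min. After 400 uM selenite was added, NADPH fluorescence (Ex 340/Em 450 nm) was followed for 8 min.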
Sfp inh: blocks B. subtilis Sfp PPTase activity. Q9F4F7. Potency, µM, without a hit: largest response in the series, negative = inhibition, hits mostly inhibitors. AID 1490. Biochemical Sfp PPTase activity, qHTS. actives 3.5% (n = 310,000);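 further: the enzyme is Sfp with the accession as filed and its product quenches rhodamine fluorescence; potency means the concentration at half of the fitted maximal effect; 0% = enzyme reaction without inhibitor and -100% = no enzyme wells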
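Buffer: 50 mM Hepes-Na pH 7.6, 10 mM MgCl2, 0.01% Nonidet P-40, 0.01% BSA. Enzyme 15 nM, pre-exposed to compound 15 min; substrates then added and fluorescence change tracked over 30 min.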
VDR inhibitor: blocks the human vitamin D receptor. VDR-SRC2-3 peptide fluorescence polarization, 2 h. Potency, µM, without a hit: max response, negative = inhibition, usual class: inhibitors. AID 504847. actives 0.93% (n = 400,000). P11473; further: potency means the concentration at half of the fitted maximal effect; on the % scale 0 is the no-effect control and ±100 the full control effect
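Two reagent solutions held at 4 deg C in the dark were dispensed, compounds pinned at 23 nl, and the mixture incubated 2 h at room temperature. Read-out: fluorescence polarization of VDR–SRC2-3 peptide binding.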
IDH1 R132H inh: inhibitors of human mutant IDH1 R132H | AID 602179 | Potency, µM (highest dose often 76.6 µM), inactives show at the top dose activity change, negative = inhibition, hits mostly inhibitors | actives 0.093% (n = 390,000) | IDH1-R132H enzyme, NADPH consumption, diaphorase/resazurin fluorescence | O75874; further: potency means the concentration at half of the fitted maximal effect; on the % scale 0 is the no-effect control and ±100 the full control effect; nearly all actives have a fitted effect of over 65% in size
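IDH1-R132H (0.5 ug/mL) preincubated 30 min with compound, then NADPH (0.016 mM) and alpha-KG (2 mM) added; 80 min at RT, pH 7.5. Remaining NADPH coupled via diaphorase/resazurin to fluorescence (540/590 nm); concentration-response curves normalized to no-enzyme control.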
VDR inh confirm: inhibits human vitamin D receptor, primary hit validation; shares compounds with VDR inhibitor; VDR-coactivator inhibition assay, qHTS confirmation; Potency, µM, hits mostly inhibitors; actives 89% (n = 840); AID 602199; further: potency means the concentration at half of the fitted maximal effect
VDR FP: confirmation of human VDR-coactivator binding inhibitors, fluorescein label. shares compounds with VDR inhibitor. VDR-coactivator binding, fluorescein fluorescence polarization. Potency, µM (series often up to 57.1 µM), for inactives: top-dose activity change, negative = inhibition, actives largely listed as inhibitors. actives 48% (n = 840). AID 602200; further: potency means the concentration at half of the fitted maximal effect
VDR bla reporter: inhibits human VDR in beta-lactamase reporter cells; shares compounds with VDR inhibitor; VDR beta-lactamase reporter cells, FRET ratio; cells co-treated with VDR agonist LG190178; Potency, µM (highest dose often 46.1 µM), for inactives: at the top dose activity change, negative = inhibition, actives largely listed as inhibitors; actives 23% (n = 840); AID 602202; further: potency means the concentration at half of the fitted maximal effect; on the % scale 0 is the no-effect control and ±100 the full control effect
VDR viability: counter-screen for vitamin D receptor inhibitors: cytotoxicity; shares compounds with VDR inhibitor; cytotoxicity counter-screen, cell viability, qHTS; Potency, µM (doses to about 48.3 µM), for inactives: at the top dose activity change, negative = cytotoxicity, actives largely listed as cytotoxic; actives 18% (n = 840); AID 602204;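 further: potency means the concentration at half of the fitted maximal effect; plate controls were DMSO for no effect and high-concentration cycloheximide for full effect; nearly all actives have a fitted effect of over 75% in size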
Resorufin autofl: counter-screen for mutant IDH1 inhibitors: fluorescence interference | inhibition of signal, % at 51.2 µM | shares compounds with IDH1 R132H inh | Resorufin detection reagent fluorescence interference, cell-free | 750 tested, under 10 active | AID 623980;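 further: 0% = wells with normal resorufin and full inhibition = wells lacking resorufin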
WT IDH1 inh: inhibits human wild-type IDH1, mutant selectivity check; WT IDH1 enzyme, NADPH diaphorase/resazurin fluorescence; AID 623995; Potency, µM (highest dose often 115 µM), without a hit: at the highest dose activity change, negative = inhibition, hits mostly inhibitors; shares compounds with IDH1 R132H inh; actives 9% (n = 750);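 further: potency means the concentration at half of the fitted maximal effect; 0% = full WT IDH1 enzyme control and full inhibition = no enzyme wells; nearly all actives have a fitted effect of over 55% in size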
IDH1 R132H conf: mutant IDH1 (human) inhibition, confirmed | shares compounds with IDH1 R132H inh | actives 83% (n = 750) | Potency, µM (highest dose often 76.6 µM), for the others: at the highest dose activity change, negative = inhibition, actives largely listed as inhibitors | IDH1 R132H enzyme, NADPH diaphorase/resazurin fluorescence | AID 624002; further: potency means the concentration at half of the fitted maximal effect; nearly all actives have a fitted effect of over 50% in size
* = called active by the depositor; u = inconclusive; x = no result given; [ ] = dose if it differs, or a comment. The call rests on the fitted dose curve; in most records, active means well fitted curve in the direction sought with a large enough effect; inconclusive means small, poorly fitted or top-dose-only effect, or another doubt; inactive means no such curve, though single readings can be large; an effect the other way counts as inactive or inconclusive.

SMILES | TrxR1 substrate | PLK1 PBD block | rTrxR1 inhibitor | Sfp inh | VDR inhibitor | IDH1 R132H inh | VDR inh confirm | VDR FP | VDR bla reporter | VDR viability | others
Cc1cccc2c1c1ccc3c(c1n2C)C(=O)C=CC3=O | 12%[57.1 µM] | u | u | 3.5µM* | 22µM* | 40µM* | 9.5* | 13µM* | 7.3µM* | 8.9µM* | Resorufin autofl=0;WT IDH1 inh=117%;IDH1 R132H conf=25µM*
Cc1ccc(CNc2ncnc3ccc(-c4c(C)noc4C)cc23)cc1 | x | x | x | -3% | x | x | x | x | x | x
CC1C/C(=C\c2cccnc2)C(=O)/C(=C/c2cccnc2)C1 (stereo not drawn) | -5% | -14% | 50µM* | u | 35µM* | u | 12* | u | 2.1µM* | u | Resorufin autofl=1;WT IDH1 inh=6%;IDH1 R132H conf=45µM*
Cc1cc(C)c(S(=O)(=O)Nc2cc(SCC(=O)O)c(O)c3ccccc23)cc1C | -11% | 1.5µM* | u | 8.9µM* | 22µM* | 5% | 5.3* | 11µM* | 0% | u
CCCCN1C(C(=O)c2ccccc2)=C(OC(=O)CC)c2ccccc2S1(=O)=O | -5% | x | 10% | x | -30% | -2% | x | x | x | x
O=C(Nc1ccc(N2CCOCC2)c(S(=O)(=O)Nc2ccc(Cl)cc2)c1)c1cnccn1 | -10% | 5.3µM* | 0% | 5.6µM* | 79µM* | -4% | 17* | u | 18% | -12%
COc1ccc(Cl)cc1NC(=O)c1c(NCc2sccc2C)sc2c1CCCC2 | -5% | x | 7% | x | 18µM* | -1% | 3.5* | 3.2µM* | 2% | 12%
Cc1ccc(-c2nn(-c3ccccc3)cc2C=C2C(=O)CC(C)(C)CC2=O)cc1 | -7% | 0.67µM* | 22µM* | 25µM* | 25µM* | -2% | u | 3.5µM* | 17% | -15%
Cn1c(=O)c2c(-c3ccccc3Br)n(C(C)(C)C)cc2n(C)c1=O | -9% | x | 2% | x | -2% | -7% | x | x | x | x
COc1ccc(C(=O)Nc2nc(C)cc(C)n2)cc1[N+](=O)[O-] | -11% | -2% | u | 7% | -5% | 0% | x | x | x | x
CC1CN(C(=O)c2ccc(OC3CCN(Cc4ccccn4)CC3)cc2)CCN1C (stereo not drawn) | 5%[57.1 µM] | -10% | 9%[57.1 µM] | -13% | u | 13% | x | x | x | x
